PrP 5UTR inh = suppresses PrP 5' UTR mRNA reporter expression. cell-based PrP 5' UTR mRNA reporter, plate reader. actives 0.35% (n = 340,000). AID 488862. inhibition, % (concentration not given with the values); in the data active = inhibition above about 52%; also: 0 = median of the neutral control wells
Yp Topo-I inh = blocks Yersinia pestis topoisomerase I activity; Y. pestis Topo-I cleavage product accumulation, plate reader; activity, % at 10 µM; actives 0.064% (n = 360,000); AID 504884; in the data active = activity above about 50%, passing the limit was not always enough
PrPC surface inh = reduces human prion protein on the cell surface | P04156 | cell surface PrPC, TR-FRET read-out | inhibition, % at 13.8 µM | actives 0.43% (n = 370,000); in the data active = inhibition above about 24%; also: 0% = median of the test wells and 100% = reference compound wells
Mtb FBA inh = inhibits M. tuberculosis FBA enzyme; P9WQA3; purified M. tuberculosis FBA, fluorescence read-out; inhibition, % at 1 µM; actives 2.3% (n = 360,000); AID 588726; in the data active = inhibition above about 27%;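 also: 0% = vehicle and 100% = reference inhibitor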
Target sequence (P9WQA3 whole entry, looked up): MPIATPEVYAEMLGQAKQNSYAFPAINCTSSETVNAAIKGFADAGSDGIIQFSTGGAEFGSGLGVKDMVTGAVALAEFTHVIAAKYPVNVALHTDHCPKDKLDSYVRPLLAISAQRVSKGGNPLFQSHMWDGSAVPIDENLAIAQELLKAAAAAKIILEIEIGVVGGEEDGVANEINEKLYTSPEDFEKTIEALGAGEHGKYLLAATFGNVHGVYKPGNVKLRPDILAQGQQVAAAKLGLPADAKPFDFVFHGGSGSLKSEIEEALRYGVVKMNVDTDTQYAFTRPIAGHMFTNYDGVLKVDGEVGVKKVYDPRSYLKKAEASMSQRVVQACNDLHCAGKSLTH
Mtb hypoxia inh = inhibitors of hypoxia-regulated fluorescent reporter in Mycobacterium tuberculosis | M. tuberculosis hypoxia-regulated fluorescent reporter, fluorescence | fluorescence inhibition, % (concentration not given with the values) | actives 0.1% (n = 300,000) | AID 1159583; in the data active = fluorescence inhibition mostly above about 23%, no sharp cut-off; inactive = mostly below about 17%
GDH-TPI counter = counter-screen for M. tuberculosis FBA inhibitors: GDH-TPI coupled enzymes | actives 1.2% (n = 360,000) | AID 588335 | inhibition, % at 4.8 µM | GDH-TPI coupled enzyme counterscreen, NADH absorbance; in the data active = inhibition above about 30%;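 also: 0% = DMSO wells and 100% = wells lacking the enzyme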
* hit, by the source's call; / = no result shown; + = active, no number; ! = repeats disagree. Compounds with a hit are over-represented: about 3.8% of the library has one in this group of screens.

SMILES	PrP 5UTR inh	Yp Topo-I inh	PrPC surface inh	Mtb FBA inh	Mtb hypoxia inh	GDH-TPI counter
COc1ccc(/C=C\C(=O)c2c(O)ccc3c(C)cc(=O)oc23)cc1	-8	8	-1	3	/	49*
COc1ccc(NC(=O)C(=O)NNC(=O)c2cccs2)c(OC)c1	-17	1	0	1	/	36*
Nc1ccc(-c2cc3ccccc3oc2=O)cc1	85*	3	-24	0	5	16
O=C(Nc1sc(-c2ccccc2)cc1C(=O)O)c1ccccc1	-1	4	2	11	-9	35*
CC1(C)CC(N=c2cc(-c3ccccc3)oc3ccc(Cl)cc23)CC(C)(C)N1	-21	-8	-3	1	/	15
COc1ccc(S(=O)(=O)N(C)CC2Oc3ccc(NC(=O)Nc4ccc5c(c4)OCO5)cc3C(=O)N(C(C)CO)CC2C)cc1 (stereo not drawn)	/	/	/	/	10	/
O=[N+]([O-])c1ccc(NN=Cc2ccc(OCc3cccc4ccccc34)cc2)nc1	/	/	/	/	-8	/
NS(=O)(=O)c1ccc(-c2ccc(/C=N/Nc3ccc(C(=O)O)cc3)o2)cc1	-15	-5	-21	-2	/	34*
O=C1NC2(C=Cc3c(ccc4ccccc34)O2)Oc2ccccc21 (stereo not drawn)	-19	12	/	152*	6	8
O=C1N/C(=N/N=C/c2ccc(O)cc2)SC1Cc1ccccc1 (stereo not drawn)	-2	4	2	-5	/	62*
CNc1oc(-c2ccccc2)nc1C#N	-8	-7	0	181*	6	0
O=C(NN=Cc1ccccn1)C(O)c1ccccc1 (stereo not drawn)	/	/	/	/	6	/
CCC(C)=C1SC(N2CCN(C(C)=O)CC2)=NC1=O	/	/	/	/	-4	/
N#CC1=C2SC=C(c3ccc(Br)cc3)N2CCCC1=O	-68	4	6	-1	3	3
O=C(NCc1cccnc1)/C(=C\c1ccc(-c2ccc(Cl)c(Cl)c2)o1)S(=O)(=O)c1ccccc1	-14	18	7	1	20	31*
CCC(=O)NC(c1ccccc1OC)c1ccc2cccnc2c1O (stereo not drawn)	39	-5	/	-1	3	0
COc1ccc(N(CC(=O)NN=C(C)c2ccc(OC)c(OC)c2)S(=O)(=O)c2ccccc2)cc1	/	/	/	/	9	/
CC(=O)N=C(N)Sc1nc2ccccc2[nH]1	-53	1	5	-3	6	-7
Clc1ccc(-c2nc3cnccn3c2Nc2ccc3c(c2)OCO3)cc1	4	6	5	4	3	10
O=c1cnnc(N/N=C/c2ccc3c(c2)OCO3)[nH]1	6	-5	2	2	/	44*
CS(=O)(=O)N1c2ccccc2[C@]2([C@@]34CC5C(=O)NC(Cc6ccccc6)C(=O)N5C3N(S(C)(=O)=O)c3ccccc34)CC3C(=O)NC(Cc4ccccc4)C(=O)N3C12 (stereo partly drawn)	/	/	/	/	4	/
Cc1ccc2[nH]c(O)c(N=NC(N)=S)c2c1	-38	-5	-34	-7	4	38*
Clc1cccc(C=NNc2nnc(Cl)c3ccccc23)c1	/	/	/	/	3	/
COc1ccc(/C=N/Nc2nc(C(=O)O)cs2)cc1	-45	-3	7	0	/	34*
Cc1cc(C)n2nc3nc(N4CCCCC4)nc(-c4ccco4)c3c2n1	-8	3	/	38*	/	16
SMILES	PrP 5UTR inh	Yp Topo-I inh	PrPC surface inh	Mtb FBA inh	Mtb hypoxia inh	GDH-TPI counter
Oc1c(C=Nc2ccccn2)sc2ccccc12	/	/	/	/	13	/
CCOC(=O)C1C2COc3ccc(Cl)cc3C2N2C(=O)c3cc(C)ccc3NC(=O)[C@@]12C (stereo partly drawn)	/	/	/	/	-2	/
CCNC(=O)c1sc(=S)n(CC)c1N	-1	-11	-3	-2	12	32*
O=C(O)c1ccc2c(c1)C(=O)N(c1ccc([N+](=O)[O-])cn1)C2=O	-9	-2	-9	-1	2	36*
O=c1c2c(-c3ccc([N+](=O)[O-])cc3)csc2nc2n1CCC2	-3	3	-62	0	36*	10
CCCCCNC(=O)CSC1=NC(=Cc2ccc(Cl)c(Cl)c2)C(=O)N1CC	/	/	/	/	-4	/
COc1ccc(C=NO)cc1COc1ccc(NC(C)=O)cc1	/	/	/	/	-4	/
CC(=NNC(=O)c1ccc(Br)o1)c1ccncc1	/	/	/	/	7	/

Screening data (PubChem BioAssay)
